High-throughput results: PubChem BioAssay, National Center for Advancing Translational Sciences (NCATS)
The list is not random: actives were taken first. Their share in the collection is about 8.7%.
G9a inh – G9a (human) methyltransferase inhibition | 350,000 tested, 8.8% active | AID 504332 | G9a H3K9 monomethylation, AlphaScreen, 2 h | Potency, µM (series often up to 102 µM), for inactives: at the highest dose activity, negative = inhibition, actives largely listed as inhibitors | Q96KQ7; further: on the % scale 0 is the no-effect control and ±100 the full control effect; nearly all actives have a fitted effect of over 75% in size
Target sequence (Q96KQ7 913-1193 limits assumed): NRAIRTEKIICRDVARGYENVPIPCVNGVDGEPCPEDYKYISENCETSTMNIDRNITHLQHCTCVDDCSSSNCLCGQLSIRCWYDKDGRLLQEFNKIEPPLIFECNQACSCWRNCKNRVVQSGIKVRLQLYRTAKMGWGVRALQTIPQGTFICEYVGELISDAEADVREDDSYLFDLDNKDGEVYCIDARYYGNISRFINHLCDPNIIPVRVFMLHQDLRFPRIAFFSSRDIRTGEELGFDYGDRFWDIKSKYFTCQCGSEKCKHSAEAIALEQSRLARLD
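Methyltransferase reactions run at room temperature for 2 h (20 nM enzyme, 500 nM biotin-H3K9 peptide, 20 uM SAM) after a 15 min compound preincubation; product detected by AlphaScreen beads and anti-H3K9me1 antibody.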
ALOX12 inh – blocks human arachidonate 12S-lipoxygenase; P18054; purified 12hLO, xylenol orange hydroperoxide absorbance; Potency, µM (highest dose often 108 µM), without a hit: at the highest dose activity change, negative = inhibition, usual class: inhibitors; 580,000 tested, 1.1% active; AID 1671190; further: on the % scale 0 is the no-effect control and ±100 the full control effect
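Purified human 12hLO at 150 nM in 25 mM Hepes, 0.01% Triton X-100, pH 7.0, preincubated 15 min at room temperature with compound. Reaction started with 40 uM arachidonic acid, 30 min at room temperature. Hydroperoxide measured by Fe-xylenol orange, 573/405 nm absorbance ratio.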
HP1b binding inh – blocks HP1-beta chromodomain binding to methylated histone tails. P83916. Potency, µM (doses to about 114 µM), for the others: at the top dose activity change, negative = inhibition, most hits filed as inhibitors. AlphaScreen HP1-beta / biotin-H3K9me3 peptide binding. 390,000 tested, 0.56% active; further: nearly all actives have a fitted effect of over 70% in size
Target sequence (P83916 whole entry, looked up): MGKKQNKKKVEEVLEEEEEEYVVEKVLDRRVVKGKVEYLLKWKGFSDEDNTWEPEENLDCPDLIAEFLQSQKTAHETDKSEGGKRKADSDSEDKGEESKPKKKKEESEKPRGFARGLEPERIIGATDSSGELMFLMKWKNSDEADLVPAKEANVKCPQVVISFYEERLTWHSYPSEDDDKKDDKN
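Compound inhibition of the preformed complex between 50 nM HP1-beta and 50 nM biotinylated H3K9me3 peptide was read by AlphaScreen. Buffer was PBS pH 7.4 with 0.01% Tween-20. Incubations ran 30 min at room temperature, with 10 ug/mL donor/acceptor beads.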
BAZ2B inh – blocks human BAZ2B. Q9UIF8. AID 504333. 360,000 tested, 4.4% active. AlphaScreen BAZ2B-H3K14Ac peptide displacement. Potency, µM (doses to about 114 µM), without a hit: at the highest dose activity change, negative = inhibition, most hits filed as inhibitors; further: on the % scale 0 is the no-effect control and ±100 the full control effect; nearly all actives have a fitted effect of over 60% in size
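Complex of BAZ2B and biotin-H3K14Ac (50 nM apiece) forms over 30 min at RT, then faces library compounds up to 110 uM for another 30 min; AlphaScreen beads added, 20 min dark incubation, luminescence read.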
Sfp inh – blocks B. subtilis Sfp PPTase activity | 310,000 tested, 3.5% active | Q9F4F7 | AID 1490 | Potency, µM, without a hit: largest response in the series, negative = inhibition, most hits filed as inhibitors | Biochemical Sfp PPTase activity, qHTS;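 further: the enzyme is Sfp with the accession as filed and its product quenches rhodamine fluorescence; 0% = enzyme reaction without inhibitor and -100% = no enzyme wells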
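Fluorescence-quenching assay with 15 nM Sfp, 5 uM rhodamine-CoA and 12.5 uM BHQ-2-labelled ybbR peptide in pH 7.6 Hepes/MgCl2 buffer. Enzyme was pre-incubated with compound for 15 min at room temperature. Rate was taken from the 30-min fluorescence change (525/598 nm).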
JMJD2A Tudor – blocks the human JMJD2A Tudor domain; AID 504339; AlphaScreen JMJD2A-Tudor / H3K4me3 peptide binding; 390,000 tested, 4.4% active; O75164; Potency, µM (series often up to 114 µM), without a hit: top-dose activity change, negative = inhibition, most hits filed as inhibitors; further: on the % scale 0 is the no-effect control and ±100 the full control effect; nearly all actives have a fitted effect of over 50% in size
The depositor's hits bear a star; ? = inconclusive; . = no result shown; [ ] = remark or other dose. The call rests on the fitted dose curve; in most records, active means well fitted curve in the direction sought with a large enough effect; inconclusive means small, poorly fitted or top-dose-only effect, or another doubt; inactive means no such curve, though single readings can be large; an effect the other way counts as inactive or inconclusive. Potency means the concentration at half of the fitted maximal effect.

SMILES	G9a inh	ALOX12 inh	HP1b binding inh	BAZ2B inh	Sfp inh	JMJD2A Tudor
C=C1N(C)c2cc([N+](=O)[O-])c(N)cc2C1(C)C	31.6µM*	?	?	44.7µM*	-11.6%	?
CCOC(=O)N1CCC(NC(=S)Nc2ccc3nc(N4CCN(C)CC4)cc(C)c3c2)CC1	?	3.0%	14.6%	-16.4%	-2.5%	-15.5%
O=C(O)C1C2C=CC(O2)C1C(=O)Nc1ccccc1C(F)(F)F (centres undefined)	3.16µM*	7.7%	79.4µM*	-5.6%	28.2µM*	79.4µM*
C/C=C/C=C/C(=O)NCc1ccc(CN2CCCC2)cc1	.	-6.0%	.	.	.	.
CCOC(=O)c1cccn1C1C(=O)N(Cc2ccc(C(F)(F)F)cc2)c2ccccc21 (centres undefined)	.	-11.4%	.	.	.	.
COc1ccc2[nH]c(C(=O)O)c(NS(=O)(=O)c3ccc(C)c(C)c3)c2c1	44.7µM*	?	49.5%	-32.5%	12.3%	-19.2%
CN(Cc1nc(-c2ccccc2Cl)no1)C(=O)COc1ccc2ccccc2c1Br	.	20.7%	.	.	.	.
O=C(Oc1cccc(OC(=O)c2ccco2)c1)c1ccco1	86.2%	29.2%	45.2%	-32.4%	16.4%	5.4%
CCN1CCN(c2ccc(S(=O)(=O)N3CCCCC3)cc2NC(=O)COc2ccc(Cl)c(C)c2)CC1	7.5%[12.7 µM]	-0.7%	10.6%	?	?	?
CC(=O)Oc1ccc(/C=C2/SC(=S)N(Cc3ccccc3)C2=O)cc1	?	-4.8%	?	3.55µM*	7.8%	?
Nc1ccc(C(=O)N/N=C/c2cn(Cc3ccccc3F)c3ccccc23)cc1	.	478.5%	8.6%	35.5µM*	-11.4%	89.1µM*
CCn1cc(C(=O)NCc2ccccn2)c(=O)c2cc(F)c(N3CCN(C)CC3)cc21	0.447µM*	25.3%	23.1%	-0.6%	19.7%	-9.7%
Cc1ccc(S(=O)(=O)N2CCN(C(=O)COC(=O)CCOc3cc(C)ccc3C)CC2)c(C)c1	.	-5.4%	28.4%	.	.	-13.5%
Cc1ccc(-n2c(N)c(C(=O)N3CCOCC3)sc2=S)cc1	?	?	-15.0%	-5.3%	-90.4%	?
Cc1ccc(/C=C/c2nc3ccccc3[nH]2)o1	11.2µM*	?	?	-34.0%	5.01µM*	50.1µM*
COc1cc(C2CC(=O)n3c(nc4ccccc43)S2)cc(OC)c1OC (centres undefined)	-11.0%[59 µM]	.	.	3.4%	-11.4%	.
COc1ccc(CN(Cc2ccc(C(=O)O)cc2)C(=S)Nc2cc(C)cc(C)c2)cc1OC	-41.6%	-2.7%	33.5%	-13.3%	25.2%	-17.2%
O=C1CSC2(CCN(CCCN3c4ccccc4Sc4ccc(Cl)cc43)CC2)N1	17.8µM*	.	.	.	-13.9%	.
C=CCc1cc(Cl)ccc1OCCNCCCOC	20µM*	-15.2%	?	2.5%	-2.3%	2.51µM*
N#CC(=Nc1cccc(F)c1)C1=C(O)c2ccccc2C1=O	.	-10.7%	.	.	.	.
CC(=O)NC(c1cccc(F)c1)c1nc(-c2cccs2)cs1 (centres undefined)	.	-8.5%	.	.	.	.
CCOc1ccc2nc(SCC(=O)Nc3ccc4c(c3)OCCO4)[nH]c2c1	5.0%[12.7 µM]	-6.1%	16.0%	?	8.7%	-28.1%
Cc1noc(-c2cccc(OC3CN(C(=O)Nc4cccc(F)c4)C3)c2)n1	.	1.6%	.	.	.	.
O=[N+]([O-])c1ccc(/C=[N+](\[O-])[C@@H]2CCCC[C@@H]2/[N+]([O-])=C/c2ccc([N+](=O)[O-])o2)o1	50.1µM*	?	-10.3%	2.51µM*	?	-35.2%
